Growth data for seven compounds are collected here from PubChem BioAssay (NCI).

Some test systems named below: MOLT-4 leukemia; RPMI-8226 leukemia; OVCAR-8 ovarian; OVCAR-5 ovarian; SK-OV-3 ovarian; IGROV1 ovarian; NCI/ADR-RES ovarian; T-47D breast; MDA-MB-435 melanoma; SW-620 colon; MCF7 breast; HCT-116 colon; HCC-2998 colon; KM12 colon.
Common to all, as to experiment: NCI-60 one-dose screen, 48 h (100 = growth as untreated, 0 = no growth, -100 = all killed)
The next test relates to SR leukemia. The conditions noted are these: 10 µM unless noted.
For the next test, the system named is OVCAR-4 ovarian. The conditions noted are these: 10 µM unless noted.
The next test deals with OVCAR-3 ovarian. As to conditions: 10 µM unless noted.
In the next test the test system is HS 578T breast. The conditions noted are these: 10 µM unless noted.
For a further test, the system named is BT-549 breast. The conditions noted are these: 10 µM unless noted.

Molecules are shown by their SMILES. Several values for one entry are separate records, joined by “and”; a condition that tells them apart may be missing. Equal values may be shown once. The panel holds about 83,000 compounds, 20% with a hit somewhere; the sample as a whole holds those more often.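 Single-concentration screen, 48 h exposure, 96-well plates. Endpoint: percent growth. Below 10 = active.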 Activity calls are given as the source filed them.

As for `CC(=O)OCC1OC([S-])C(OC(C)=O)C(OC(C)=O)C1OC(C)=O.[Au+].c1ccc(CN2[CH-]N(Cc3ccccc3)C(c3ccccc3)=C2c2ccccc2)cc1`, the growth with MOLT-4 leukemia (4.75 µM) was 3.9% (active); in the test with MOLT-4 leukemia (10 µM), 13.5% (inactive); in the test on RPMI-8226 leukemia (4.75 µM), -20.5% (active); with RPMI-8226 leukemia (10 µM) it was -4.74% (active); in the test with OVCAR-8 ovarian (4.75 µM), 3.93% (active); with OVCAR-8 ovarian (10 µM), 22.3% (inactive). In addition, the growth in the test on OVCAR-5 ovarian (4.75 µM) is 24.2% (inactive); in the test with OVCAR-5 ovarian (10 µM), 72.2% (inactive); in the test on SK-OV-3 ovarian (4.75 µM), -13.2% (active); with SK-OV-3 ovarian (10 µM) it was 70.4% (inactive); with IGROV1 ovarian (4.75 µM) it was -33.7% (active); with IGROV1 ovarian (10 µM), -67.2% (active). Besides, the growth in the test with NCI/ADR-RES ovarian (4.75 µM) was 53.3% (inactive); in the test on NCI/ADR-RES ovarian (10 µM), 66.5% (inactive); with T-47D breast (4.75 µM) it was -20.3% (active); with T-47D breast (10 µM), -52.1% (active); with MDA-MB-435 melanoma (4.75 µM) it was 4.71% (active); with MDA-MB-435 melanoma (10 µM), 29.4% (inactive). Further, the growth in the test with SW-620 colon (4.75 µM) is -33% (active); with SW-620 colon (10 µM), -17.6% (active); in the test on MCF7 breast (4.75 µM), 0.0903% (active); in the test with MCF7 breast (10 µM) it was -66.1% (active); in the test with HCT-116 colon (4.75 µM), -5.84% (active); with HCT-116 colon (10 µM), -16.6% (active). The growth is 16.7% (inactive) in the test with HCC-2998 colon (4.75 µM), -62.8% (active) in the test with HCC-2998 colon (10 µM), 6.84% (active) in the test on KM12 colon (4.75 µM) and 38% (inactive) in the test with KM12 colon (10 µM).

Consider `CC[C@H](CC[C@@H](C)[C@H]1CC[C@H]2[C@@H]3CC[C@H]4C[C@]5(CC[C@]4(C)[C@H]3CC[C@]12C)OO[C@](C)(C(F)(F)F)O5)C(C)C`, for which the growth is 95% (inactive) in the test with MOLT-4 leukemia (10 µM unless noted); 93.9% (inactive) in the test with SR leukemia; 98.3% (inactive) in the test on RPMI-8226 leukemia (10 µM unless noted); 97% (inactive) with OVCAR-8 ovarian (10 µM unless noted); 74.3% (inactive) in the test with OVCAR-5 ovarian (10 µM unless noted); 88.4% (inactive) in the test on OVCAR-4 ovarian. For the same compound, the growth in the test on SK-OV-3 ovarian (10 µM unless noted) is 89.9% (inactive); in the test with IGROV1 ovarian (10 µM unless noted), 79.3% (inactive); with OVCAR-3 ovarian, 93.2% (inactive); in the test with HS 578T breast, 99.8% (inactive); with NCI/ADR-RES ovarian (10 µM unless noted), 98% (inactive); with T-47D breast (10 µM unless noted), 87.9% (inactive). The growth is 82.2% (inactive) in the test with BT-549 breast; 96.9% (inactive) in the test on MDA-MB-435 melanoma (10 µM unless noted); 92.4% (inactive) in the test on SW-620 colon (10 µM unless noted); 93.2% (inactive) with MCF7 breast (10 µM unless noted); 98.3% (inactive) in the test with HCT-116 colon (10 µM unless noted); 104% (inactive) in the test on HCC-2998 colon (10 µM unless noted). For the same compound, the growth in the test on KM12 colon (10 µM unless noted) was 91.4% (inactive).

With `COC(=O)[C@@H](C)C[C@H](Cc1ccccc1)NC(=O)c1cccc([C@@H](C[C@H](C(C)C)N(C)C(=O)[C@@H](NC(=O)[C@H]2CCCCN2C)C2CC2)OC(C)=O)n1`, the growth with MOLT-4 leukemia (10 µM unless noted) is 14.6% (inactive); with SR leukemia, 14.5% (inactive); with RPMI-8226 leukemia (10 µM unless noted), 25.4% (inactive); in the test on OVCAR-8 ovarian (10 µM unless noted), 14.4% (inactive); in the test on OVCAR-5 ovarian (10 µM unless noted) it was 38.2% (inactive); in the test with OVCAR-4 ovarian, 52% (inactive). The growth in the test with SK-OV-3 ovarian (10 µM unless noted) was 1.39% (active); in the test on IGROV1 ovarian (10 µM unless noted) it was 23.3% (inactive); with OVCAR-3 ovarian it was -47.5% (active); in the test with HS 578T breast it was 27% (inactive); with NCI/ADR-RES ovarian (10 µM unless noted), 16.4% (inactive); in the test with T-47D breast (10 µM unless noted), 63.1% (inactive). In addition, the growth in the test with BT-549 breast was -17.1% (active); with MDA-MB-435 melanoma (10 µM unless noted), -25.4% (active); in the test with SW-620 colon (10 µM unless noted), 23% (inactive); in the test with MCF7 breast (10 µM unless noted) it was 14% (inactive); in the test on HCT-116 colon (10 µM unless noted), 1.92% (active); in the test with HCC-2998 colon (10 µM unless noted) it was 13% (inactive). In addition, the growth in the test on KM12 colon (10 µM unless noted) was -1.96% (active).

Consider `C[C@]12CC[C@H]3[C@@H](CC=C4c5nc(N)sc5CC[C@@]43C)[C@@H]1CC[C@@H]2O`, for which the growth was 103% (inactive) with MOLT-4 leukemia (10 µM unless noted); 91.6% (inactive) in the test with SR leukemia; 103% (inactive) in the test with RPMI-8226 leukemia (10 µM unless noted); 99.5% (inactive) in the test on OVCAR-8 ovarian (10 µM unless noted); 107% (inactive) with OVCAR-5 ovarian (10 µM unless noted); 95.7% (inactive) in the test with OVCAR-4 ovarian. Also, the growth was 103% (inactive) with SK-OV-3 ovarian (10 µM unless noted); 114% (inactive) in the test on IGROV1 ovarian (10 µM unless noted); 99.6% (inactive) with OVCAR-3 ovarian; 105% (inactive) in the test on HS 578T breast; 102% (inactive) in the test with NCI/ADR-RES ovarian (10 µM unless noted); 92.2% (inactive) with T-47D breast (10 µM unless noted). The growth was 99.5% (inactive) in the test with BT-549 breast; 92.9% (inactive) in the test on MDA-MB-435 melanoma (10 µM unless noted); 90.1% (inactive) in the test on SW-620 colon (10 µM unless noted); 104% (inactive) in the test on MCF7 breast (10 µM unless noted); 92.1% (inactive) with HCT-116 colon (10 µM unless noted); 98.4% (inactive) in the test on HCC-2998 colon (10 µM unless noted). In addition, the growth in the test on KM12 colon (10 µM unless noted) was 102% (inactive).

Regarding `CC[PH+](CC)CC.O=COC1OC([S-])C(OC=O)C(OC=O)C1OC=O.[Au+]` (configuration not stated), the growth with MOLT-4 leukemia (10 µM unless noted) is -29.1% (active); in the test with SR leukemia, -18.4% (active); with RPMI-8226 leukemia (10 µM unless noted), -27.2% (active); in the test with OVCAR-8 ovarian (10 µM unless noted) it was 1.43% (active); with OVCAR-5 ovarian (10 µM unless noted), -98.5% (active); with OVCAR-4 ovarian, -89.8% (active). Also, the growth is -45.5% (active) in the test with SK-OV-3 ovarian (10 µM unless noted); -78.3% (active) in the test on IGROV1 ovarian (10 µM unless noted); -91.8% (active) in the test on OVCAR-3 ovarian; 14.5% (inactive) with HS 578T breast; 18.7% (inactive) with NCI/ADR-RES ovarian (10 µM unless noted); -82.7% (active) in the test with T-47D breast (10 µM unless noted). Besides, the growth in the test with BT-549 breast is -80.8% (active); with MDA-MB-435 melanoma (10 µM unless noted), -72.2% (active); in the test on SW-620 colon (10 µM unless noted), -76.3% (active); in the test with MCF7 breast (10 µM unless noted) it was -69.2% (active); with HCT-116 colon (10 µM unless noted), -50.3% (active); in the test on HCC-2998 colon (10 µM unless noted) it was -90% (active). The growth in the test on KM12 colon (10 µM unless noted) is -78.9% (active).

As for `COc1cc(C2C3=C(CCCC3=O)N(CCO)c3cc4c(cc32)CCC4)cc(OC)c1OC` (configuration not stated), the growth was 93.5% (inactive) with MOLT-4 leukemia (10 µM unless noted); 117% (inactive) in the test with SR leukemia; 76.2% (inactive) with RPMI-8226 leukemia (10 µM unless noted); 83.5% (inactive) in the test with OVCAR-8 ovarian (10 µM unless noted); 96.1% (inactive) with OVCAR-5 ovarian (10 µM unless noted); 75.5% (inactive) in the test with OVCAR-4 ovarian. Also, the growth is 114% (inactive) in the test with SK-OV-3 ovarian (10 µM unless noted); 98.4% (inactive) in the test with IGROV1 ovarian (10 µM unless noted); 93.5% (inactive) with OVCAR-3 ovarian; 99.9% (inactive) in the test on HS 578T breast; 87.8% (inactive) with NCI/ADR-RES ovarian (10 µM unless noted); 38.2% (inactive) with T-47D breast (10 µM unless noted). The growth in the test on BT-549 breast is 109% (inactive); in the test with MDA-MB-435 melanoma (10 µM unless noted), 100% (inactive); in the test with SW-620 colon (10 µM unless noted), 103% (inactive); with MCF7 breast (10 µM unless noted), 23% (inactive); in the test on HCT-116 colon (10 µM unless noted) it was 68.6% (inactive); in the test with HCC-2998 colon (10 µM unless noted) it was 78.9% (inactive). For the same compound, the growth with KM12 colon (10 µM unless noted) was 90.5% (inactive).

In the case of `CN1CCc2cc3c(cc2C1O)OCO3` (configuration not stated), the growth with MOLT-4 leukemia (10 µM unless noted) was 111% (inactive); in the test with SR leukemia it was 101% (inactive); in the test with RPMI-8226 leukemia (10 µM unless noted), 94.4% (inactive); in the test with OVCAR-8 ovarian (10 µM unless noted) it was 102% (inactive) and 109% (inactive); in the test with OVCAR-5 ovarian (10 µM unless noted), 94.6% (inactive) and 94.1% (inactive); in the test on OVCAR-4 ovarian it was 108% (inactive). For the same compound, the growth is 97.9% (inactive) and 105% (inactive) in the test on SK-OV-3 ovarian (10 µM unless noted); 117% (inactive) and 108% (inactive) in the test on IGROV1 ovarian (10 µM unless noted); 17.1% (inactive) and 105% (inactive) with OVCAR-3 ovarian; 55.3% (inactive) and 103% (inactive) in the test on HS 578T breast; 95.9% (inactive) and 107% (inactive) with NCI/ADR-RES ovarian (10 µM unless noted); 69.3% (inactive) and 102% (inactive) with T-47D breast (10 µM unless noted). The growth was -78.9% (active) and 100% (inactive) with BT-549 breast; 37.8% (inactive) and 102% (inactive) in the test on MDA-MB-435 melanoma (10 µM unless noted); 96.1% (inactive) and 100% (inactive) in the test with SW-620 colon (10 µM unless noted); 79.5% (inactive) and 94.6% (inactive) in the test on MCF7 breast (10 µM unless noted); 104% (inactive) and 101% (inactive) with HCT-116 colon (10 µM unless noted); 102% (inactive) and 108% (inactive) with HCC-2998 colon (10 µM unless noted). The growth with KM12 colon (10 µM unless noted) was 57.8% (inactive) and 103% (inactive).
